Compounds with a hit are over-represented: about 1% of the library has one in this group of screens.
BioA inh: blocks M. tuberculosis BioA enzyme activity. actives 0.096% (n = 360,000). purified M. tuberculosis BioA enzyme, plate reader. inhibition, % at 9.99 µM; in the data active = inhibition above about 40%
Yp Topo-I inh: inhibitors of Yersinia pestis topoisomerase I. activity, % at 10 µM. actives 0.064% (n = 360,000). AID 504884. Y. pestis Topo-I cleavage product accumulation, plate reader; in the data active = activity above about 50%, passing the limit was not always enough
VHR inh abs: blocks human VHR1 dual specificity phosphatase; recombinant VHR phosphatase, pNPP absorbance; inhibition, % at 13.3 µM; P51452; actives 0.52% (n = 290,000); AID 1654; in the data active = inhibition above about 50%
FadD28 binding: M. tuberculosis FadD28 bisubstrate binding inhibition | inhibition, % at 12.5 µM | actives 0.22% (n = 360,000) | FadD28 bisubstrate probe binding, fluorescence polarization; in the data active = inhibition above about 8.5%, passing the limit was not always enough
MazF activator: increases E. coli MazEF RNase cleavage of RNA; AID 504720; P0AE70; activation, % at 20 µM; FAM/BHQ RNA-DNA oligo cleavage fluorescence, 5 h; actives 0.32% (n = 350,000); in the data active = activation above about 50%
TcdB GH inh: inhibitors of Clostridioides difficile toxin B glycohydrolase; inhibition, % at 9.99 µM; P18177; AID 652162; actives 0.24% (n = 350,000); TcdB glycohydrolase enzymatic assay, plate reader; in the data active = inhibition above about 10%
Target sequence (P18177 whole entry, looked up): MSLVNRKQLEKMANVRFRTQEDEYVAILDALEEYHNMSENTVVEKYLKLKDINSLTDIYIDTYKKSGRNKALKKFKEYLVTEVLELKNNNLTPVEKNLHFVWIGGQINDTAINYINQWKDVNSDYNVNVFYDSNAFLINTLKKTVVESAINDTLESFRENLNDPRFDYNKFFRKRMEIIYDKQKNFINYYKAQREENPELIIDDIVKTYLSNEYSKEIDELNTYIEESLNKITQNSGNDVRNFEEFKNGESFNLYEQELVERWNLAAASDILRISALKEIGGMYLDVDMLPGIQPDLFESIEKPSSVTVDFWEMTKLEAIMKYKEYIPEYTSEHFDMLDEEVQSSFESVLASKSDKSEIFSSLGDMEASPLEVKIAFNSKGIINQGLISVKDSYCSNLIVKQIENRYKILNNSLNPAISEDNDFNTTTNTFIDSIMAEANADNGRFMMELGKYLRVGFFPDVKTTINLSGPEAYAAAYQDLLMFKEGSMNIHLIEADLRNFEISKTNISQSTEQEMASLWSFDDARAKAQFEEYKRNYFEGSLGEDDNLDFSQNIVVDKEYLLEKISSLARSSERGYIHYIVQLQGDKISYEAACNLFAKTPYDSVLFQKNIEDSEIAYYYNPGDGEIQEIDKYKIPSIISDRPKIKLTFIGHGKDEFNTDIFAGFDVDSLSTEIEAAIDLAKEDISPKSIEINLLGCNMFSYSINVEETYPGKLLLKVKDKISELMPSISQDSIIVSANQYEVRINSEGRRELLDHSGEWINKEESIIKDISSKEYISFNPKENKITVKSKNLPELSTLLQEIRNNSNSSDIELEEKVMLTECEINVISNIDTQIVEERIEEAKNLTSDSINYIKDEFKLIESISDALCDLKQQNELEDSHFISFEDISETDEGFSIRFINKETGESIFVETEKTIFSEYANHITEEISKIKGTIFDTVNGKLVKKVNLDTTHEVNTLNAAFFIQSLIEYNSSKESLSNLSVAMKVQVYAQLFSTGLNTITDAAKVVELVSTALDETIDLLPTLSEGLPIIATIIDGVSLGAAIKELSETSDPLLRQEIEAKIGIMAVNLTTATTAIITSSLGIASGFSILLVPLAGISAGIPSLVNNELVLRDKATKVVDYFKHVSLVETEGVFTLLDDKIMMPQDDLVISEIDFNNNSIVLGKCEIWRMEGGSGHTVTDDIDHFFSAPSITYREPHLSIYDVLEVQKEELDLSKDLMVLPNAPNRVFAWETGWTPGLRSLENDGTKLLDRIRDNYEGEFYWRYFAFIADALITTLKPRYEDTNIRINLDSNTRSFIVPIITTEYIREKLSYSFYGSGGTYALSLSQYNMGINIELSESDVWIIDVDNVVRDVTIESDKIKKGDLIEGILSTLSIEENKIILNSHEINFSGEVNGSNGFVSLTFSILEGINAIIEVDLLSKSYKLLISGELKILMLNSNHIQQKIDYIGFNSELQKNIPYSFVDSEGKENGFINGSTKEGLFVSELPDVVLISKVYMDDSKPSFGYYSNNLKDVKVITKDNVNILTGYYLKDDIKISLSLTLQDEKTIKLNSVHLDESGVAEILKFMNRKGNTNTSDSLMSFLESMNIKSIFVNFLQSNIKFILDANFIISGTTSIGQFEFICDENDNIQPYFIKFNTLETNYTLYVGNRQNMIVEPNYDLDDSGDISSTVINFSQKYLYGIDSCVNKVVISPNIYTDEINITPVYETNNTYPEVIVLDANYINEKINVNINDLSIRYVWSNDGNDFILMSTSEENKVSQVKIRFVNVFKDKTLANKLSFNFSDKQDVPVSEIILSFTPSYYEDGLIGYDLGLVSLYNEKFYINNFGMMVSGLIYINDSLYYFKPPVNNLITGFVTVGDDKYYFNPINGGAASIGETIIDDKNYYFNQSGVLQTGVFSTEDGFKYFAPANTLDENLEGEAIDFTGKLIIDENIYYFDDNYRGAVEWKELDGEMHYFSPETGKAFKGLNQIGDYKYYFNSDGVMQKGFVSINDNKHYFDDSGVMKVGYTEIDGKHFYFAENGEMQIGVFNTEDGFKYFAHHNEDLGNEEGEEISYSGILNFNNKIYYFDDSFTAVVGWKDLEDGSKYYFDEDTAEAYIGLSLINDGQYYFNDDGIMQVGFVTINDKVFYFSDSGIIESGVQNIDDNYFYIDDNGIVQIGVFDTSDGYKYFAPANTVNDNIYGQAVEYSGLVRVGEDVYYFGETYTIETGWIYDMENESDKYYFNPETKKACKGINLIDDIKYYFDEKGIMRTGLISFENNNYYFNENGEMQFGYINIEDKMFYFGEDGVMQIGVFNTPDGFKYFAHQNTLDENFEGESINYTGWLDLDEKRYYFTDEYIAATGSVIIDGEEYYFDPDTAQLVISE
* hit, by the source's call; · = not tested or not shown.

SMILES | BioA inh | Yp Topo-I inh | VHR inh abs | FadD28 binding | MazF activator | TcdB GH inh
CCCCn1c(C)cc(C)c(S(=O)(=O)c2ccccc2C)c1=O | 0 | 59* | 27 | -2 | -7 | ·
CCSc1ncc(Cl)c(C(=O)Nc2sc3c(c2C(=O)NCc2cccnc2)CCCC3)n1 | · | 0 | 20 | 2 | 112* | ·
O=C(O)CCN1C(=O)/C(=C\c2ccncc2)SC1=S | -1 | 1 | 10 | -1 | 5 | -5
C[C@H](NC(=O)C[C@H]1C[C@H]2c3cc(NC(=O)C4CCOCC4)ccc3O[C@H]2[C@H](CO)O1)c1ccccc1 | 3 | · | · | · | · | -2
CCC(=O)N(C)C[C@H]1Oc2cc(C#Cc3ccncc3)ccc2S(=O)(=O)N([C@H](C)CO)C[C@H]1C | 1 | · | · | · | · | -2
Nc1nc(CCOc2ccc(F)cc2)cs1 | · | 1 | 20 | -2 | 8 | 11*
CCOC(=O)CNC(=O)CNC(=O)c1ccc(OC(C)C)cc1 | 0 | -1 | 5 | -1 | 0 | 0
CCC1CCCCN1CCCNC(=O)C1CCCN(c2ncnc3c2nc2n3CCCCC2)C1 (stereo not given) | · | -1 | 57* | 2 | 10 | 0
CCCCn1c(N)c(N(CCC(C)C)C(=O)c2ccccc2C)c(=O)[nH]c1=O | 1 | -4 | -22 | -3 | 1 | 2
CCOC(=O)Cn1c(S(=O)(=O)Cc2ccc(F)cc2)nc(-c2ccccc2)c1-c1ccccc1 | 0 | 52* | 25 | 0 | 9 | ·
COc1ccc(N=c2oc3cc(O)ccc3cc2C(=O)NCC2CCCO2)c(OC)c1 (stereo not given) | 11 | 5 | 4 | -1 | 85* | ·
COC(=O)c1c(Cl)c2n3ccccc3c(C)c(-c3ccccc3)c-2c1C(=O)OC | -5 | -8 | 6 | 0 | -53 | -12
Cc1ccc2c(c1)c(C1=c3ccccc3=NC1=O)c(O)n2C | -2 | -9 | -2 | 0 | 11 | 2
COc1ccc(CNC(=O)CN(Cc2ccc(C)cc2)S(=O)(=O)c2ccc(Cl)cc2)cc1 | 0 | 52* | 15 | -3 | -1 | ·
CCN(CC)C(=O)c1ccc2c(c1)C1C(Cl)C(Sc3ccccc3[N+](=O)[O-])CC1C(C(=O)O)N2 (stereo not given) | · | 4 | -1 | 34* | -24 | ·
COc1ccc(C(C#N)=Cc2ccc(OC)c(OC)c2)cc1 | 2 | 34 | · | -3 | 0 | 1
Cc1ccc(C)c(S(=O)(=O)NC(C)C(=O)Nc2ccc(-c3nc4ccccc4s3)cc2)c1 (stereo not given) | 0 | -3 | 10 | -1 | 52* | ·
COc1ccc(S(=O)(=O)N[C@@H]2CC[C@@H](CC(=O)N3CCc4ccccc4C3)O[C@@H]2CO)cc1 | 4 | · | · | · | · | 1
COc1cccc(CN2CC3(CN(C(C)=O)C3)c3c(n(C)c4cc(OC)ccc34)[C@@H]2CO)c1 | · | · | · | · | · | 0
COc1c(N2CCN(C(=S)NCc3ccccc3)C(C)C2)c(F)cc2c(=O)c(C(=O)O)cn(C3CC3)c12 (stereo not given) | 0 | 62* | 26 | -1 | 3 | ·
C[C@@H]1CN([C@@H](C)CO)S(=O)(=O)c2ccc(C#Cc3ccc(F)cc3)cc2O[C@H]1CN(C)C(=O)CN(C)C | 1 | · | · | · | · | 2
CNc1ccccc1C(C)(C)c1cn(-c2ccc([N+](=O)[O-])cc2)nn1 | -1 | 1 | 53* | -1 | 5 | -1
Cc1cc(C)c(OCC(=O)Nc2cc(C(=O)O)cc(C(=O)O)c2)cc1C | · | 10 | -16 | -1 | 6 | 1
CC(C)(C)OC(=O)N/N=C/c1ccc(N2CCOCC2)s1 | · | -1 | -7 | 1 | 226* | -4
COc1ccc(NC(=O)Nc2cccc3c2O[C@H](CN(C)Cc2ccc(Oc4ccccc4)cc2)[C@@H](C)CN([C@H](C)CO)C3=O)cc1 | · | · | · | · | · | 0
CC(=O)c1ccc(NC(=O)Nc2ccc(NS(=O)(=O)c3ccc(C)cc3)cc2)cc1 | · | -12 | -5 | 11* | -6 | ·
CCCCn1c(N)c(N(CC)C(=O)c2ccccc2C)c(=O)[nH]c1=O | 0 | -6 | 52* | · | 13 | 2
O=C(NCC[C@@H]1CC[C@@H](NS(=O)(=O)c2ccc(F)cc2)[C@@H](CO)O1)Nc1ccc(F)cc1 | -1 | · | · | · | · | 0
C[C@@H]1CCCCO[C@H](CN(C)S(=O)(=O)c2ccccc2)[C@H](C)CN([C@@H](C)CO)C(=O)c2cc(NC(=O)CCC(F)(F)F)ccc2O1 | -2 | · | · | · | · | 1
Cc1cccc(-c2ccc3ncnc(NCc4cccs4)c3c2)c1 | 1 | 1 | · | -9 | 1 | 1
